Assay results published in PubChem BioAssay (NCATS).
Values joined by “and” are separate entries in the source; they are usually repeats but may differ in a detail not shown here. Equal values may be shown once. Results filed as inconclusive are left out. Where a call stands in place of a potency, no number is given. A number with no mark means an inactive call. Active and inactive are the calls of the source. Calls follow the shape of the dose curve; as a rule, active = well fitted curve in the direction sought with a large enough effect; inconclusive = small, poorly fitted or top-dose-only effect, or another doubt; inactive = no such curve, though single readings can be large; an effect the other way counts as inactive or inconclusive.

Assays:
[1] = Vero cells viability qHTS for Zika virus inhibitors (AID 1347167); settings: cytotoxicity counter-screen (Zika); series mostly up to 45.9 µM
In short: (§1)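 qHTS titration; 24-48 h compound exposure, 37 degrees C/5% CO2; DMEM, 4% FBS; CellTiter Glo ATP luminescence.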

[2] = HepG2 cells viability qHTS for Zika virus inhibitors (AID 1347168); settings: Zika counter-screen; series mostly up to 45.9 µM; also: potency is read from the fitted curve at half-maximal effect
In short: as §1

[3] = molecular target: Lysine-specific demethylase 5B (Homo sapiens) (UniProt Q9UGL1); assay: Optimization screen for KDM5B Histone Demethylases FDH coupled qHTS against the LOPAC library (AID 1347166); settings: KDM5B demethylation, FDH-coupled NADH fluorescence (FDH is formaldehyde dehydrogenase); series mostly up to 57.5 µM
Chain of Lysine-specific demethylase 5B (Homo sapiens) (Q9UGL1 whole entry, looked up): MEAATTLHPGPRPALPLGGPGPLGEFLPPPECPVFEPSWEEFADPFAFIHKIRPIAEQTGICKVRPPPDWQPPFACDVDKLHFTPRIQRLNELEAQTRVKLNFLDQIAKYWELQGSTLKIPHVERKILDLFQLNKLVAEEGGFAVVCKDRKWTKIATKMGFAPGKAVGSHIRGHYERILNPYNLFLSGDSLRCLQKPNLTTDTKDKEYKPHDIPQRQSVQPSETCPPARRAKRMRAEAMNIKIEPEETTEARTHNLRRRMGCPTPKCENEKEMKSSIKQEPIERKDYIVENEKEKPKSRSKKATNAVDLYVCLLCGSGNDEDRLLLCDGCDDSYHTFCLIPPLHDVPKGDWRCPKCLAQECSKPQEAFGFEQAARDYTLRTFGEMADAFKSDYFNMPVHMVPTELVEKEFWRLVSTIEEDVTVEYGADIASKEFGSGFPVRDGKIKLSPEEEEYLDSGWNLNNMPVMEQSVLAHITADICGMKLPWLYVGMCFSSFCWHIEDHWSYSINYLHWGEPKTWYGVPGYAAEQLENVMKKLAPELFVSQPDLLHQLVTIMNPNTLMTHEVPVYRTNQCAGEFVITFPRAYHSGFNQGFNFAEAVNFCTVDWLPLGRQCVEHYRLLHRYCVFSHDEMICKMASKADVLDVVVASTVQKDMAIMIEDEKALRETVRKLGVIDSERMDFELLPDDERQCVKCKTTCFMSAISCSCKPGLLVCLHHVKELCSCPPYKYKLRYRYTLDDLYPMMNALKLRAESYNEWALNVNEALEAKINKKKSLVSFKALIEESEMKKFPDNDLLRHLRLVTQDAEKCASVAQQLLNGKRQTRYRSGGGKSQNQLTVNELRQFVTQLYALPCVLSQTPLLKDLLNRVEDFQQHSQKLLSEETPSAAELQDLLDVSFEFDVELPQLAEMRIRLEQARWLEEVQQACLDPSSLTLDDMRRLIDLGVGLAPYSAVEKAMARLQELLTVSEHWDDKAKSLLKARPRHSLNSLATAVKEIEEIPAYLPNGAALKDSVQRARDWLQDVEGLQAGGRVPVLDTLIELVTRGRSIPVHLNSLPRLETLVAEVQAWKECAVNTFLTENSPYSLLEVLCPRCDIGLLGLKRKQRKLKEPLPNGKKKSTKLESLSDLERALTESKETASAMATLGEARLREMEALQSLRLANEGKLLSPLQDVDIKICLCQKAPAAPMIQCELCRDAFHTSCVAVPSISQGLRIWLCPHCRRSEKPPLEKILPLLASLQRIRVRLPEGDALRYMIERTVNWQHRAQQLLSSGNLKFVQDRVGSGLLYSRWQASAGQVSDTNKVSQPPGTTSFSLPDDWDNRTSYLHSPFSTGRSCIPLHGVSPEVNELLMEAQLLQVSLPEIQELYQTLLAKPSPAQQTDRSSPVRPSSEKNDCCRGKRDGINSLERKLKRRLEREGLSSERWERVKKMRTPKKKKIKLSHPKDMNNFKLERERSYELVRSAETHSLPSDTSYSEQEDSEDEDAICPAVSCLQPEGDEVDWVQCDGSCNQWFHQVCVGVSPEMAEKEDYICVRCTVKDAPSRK
In short: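 KDM5BDeltaAP (200nM final) in 50mM HEPES pH 7.5, 0.01% Tween-20 was preincubated with compound for 10 min at room temperature. A substrate mix of 12.5uM H3K4Me3, 25uM a-ketoglutarate, ascorbate, Fe2+, NAD+ and formaldehyde dehydrogenase was then added. NADH fluorescence (340/450 nm) was read initially and after 30 min.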

[4] = Tertiary RLuc qRT-PCR qHTS assay for Zika virus inhibitors (AID 1347169); settings: infected Vero cells, reporter luminescence, 48-72 h; series mostly up to 45.9 µM; also: top concentration of the series differs between compounds; nearly all actives have a fitted effect of over 55% in size
In short: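 Orthogonal cell-based readout: luminescence measured 1-1.5 hrs after adding live-cell Renilla substrate to Vero cells that had been infected with ZIKV-RLuc (MOI 1-2) post-compound, incubated 48-72 hrs at 37 degrees C.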

[5] = OV-KATE Cancer Cell Toxicity qHTS against the NCATS CANVASS Library (AID 1347345); settings: OV-KATE cells viability, CellTiter-Glo luminescence, 72 h; series mostly up to 38.3 µM
In short: (§2)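 Cells were seeded at 1000 per well, allowed 4 h at 37 degrees C/5% CO2, then pin-treated with an 11-point compound series. After 72 h, viability was read as CellTiter-Glo luminescence following 15min at room temperature.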

[6] = HPAF-II Cancer Cell Toxicity qHTS against the NCATS CANVASS Library (AID 1347346); settings: HPAF-II viability, CellTiter-Glo ATP luminescence, 72 h; series mostly up to 38.3 µM; also: nearly all actives have a fitted effect of over 55% in size
In short: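 1000 HPAF-II cells/well; 4 h pre-incubation; 11-pnt compound titration; 72 h, 37 degrees C/5% CO2; CellTiter-Glo, 15 min RT; luminescence read.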

[7] = UWB1.289 Cancer Cell Toxicity qHTS against the NCATS CANVASS Library (AID 1347347); settings: UWB1.289 viability, CellTiter-Glo luminescence, 72 h; series mostly up to 38.3 µM; also: nearly all actives have a fitted effect of over 60% in size
In short: as §2

[8] = OV-SAHO Cancer Cell Toxicity qHTS against the NCATS CANVASS Library (AID 1347348); settings: OV-SAHO viability, CellTiter-Glo luminescence, 72 h; series mostly up to 38.3 µM; also: nearly all actives have a fitted effect of over 55% in size
In short: as §2

[9] = Panc-1005 Cancer Cell Toxicity qHTS against the NCATS CANVASS Library (AID 1347349); settings: Panc-1005 viability, CellTiter-Glo luminescence, 72 h; series mostly up to 38.3 µM; also: nearly all actives have a fitted effect of over 60% in size
In short: as §2

[10] = SW1088 Cancer Cell Toxicity qHTS against the NCATS CANVASS Library (AID 1347350); settings: SW1088 viability, CellTiter-Glo luminescence, 72 h; at 38.3 µM (top of the series); also: nearly all actives have a fitted effect of over 75% in size
In short: as §2

[11] = U-118MG Cancer Cell Toxicity qHTS against the NCATS CANVASS Library (AID 1347351); settings: U-118MG viability, CellTiter-Glo luminescence, 72 h; series mostly up to 38.3 µM
In short: as §2

[12] = COV-362 Cancer Cell Toxicity qHTS against the NCATS CANVASS Library (AID 1347352); settings: COV-362 viability, CellTiter-Glo luminescence, 72 h; series mostly up to 38.3 µM
In short: (§3)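 1000 cells/well, 4 h pre-incubation 37 °C/5% CO2; 11-pnt titration; 72 h; CellTiter-Glo 15 min RT, luminescence.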

[13] = A2780 Cisplatin Sensitive Ovarian Cancer Cell Toxicity qHTS against the NCATS CANVASS Library (AID 1347353); settings: A2780 ovarian cancer viability, ATPLite luminescence, 72 h; at 46.1 µM (top of the series); also: nearly all actives have a fitted effect of over 60% in size
In short: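 750 cells/well, 4 h settle; 11-pt cpd titration; 72 h, 37 °C, 5% CO2; ATPLite 10 min RT; luminescence read.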

[14] = UWB1.289-WTBRCA1 Cancer Cell Toxicity qHTS against the NCATS CANVASS Library (AID 1347354); settings: UWB1.289-WTBRCA1 viability, CellTiter-Glo luminescence, 72 h; series mostly up to 38.3 µM
In short: as §3

[15] = HEK-293 Cancer Cell Toxicity qHTS against the NCATS CANVASS Library (AID 1347355); settings: HEK-293 viability, CellTiter-Glo luminescence, 72 h; at 46.1 µM (top of the series); also: nearly all actives have a fitted effect of over 65% in size
In short: as §3

[16] = HPAF-II 24hr Apoptosis Induction qHTS against the NCATS CANVASS Library (AID 1347356); settings: HPAF-II caspase-3/7 Caspase-Glo luminescence; series mostly up to 46.1 µM
In short: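 500 HPAF-II cells/well; compounds in 11-pnt qHTS; 24 h, 37 C/5% CO2; Caspase-Glo 3/7 added, 15 min RT dark; luminescence read. Doxorubicin control.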

[17] = HEK293 18hr Apoptosis Induction qHTS against the NCATS CANVASS Library (AID 1347357); settings: HEK293 caspase-3/7 Caspase-Glo luminescence; series mostly up to 46.1 µM
In short: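 Caspase-Glo 3/7 luminescence (15 min, room temperature) measured apoptosis after an 18-hour, 37 degrees C exposure of HEK293 cells (500 cells/well) to compounds in 11 points.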

[18] = HPAF-II 12hr Apoptosis Induction qHTS against the NCATS CANVASS Library (AID 1347358); settings: HPAF-II caspase-3/7 Caspase-Glo luminescence; series mostly up to 46.1 µM
In short: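 Caspase-Glo 3/7 luminescence (DEVD substrate) reports caspase activity in HPAF-II cells after 12 h compound treatment at 37 degrees C. Compounds were tested in an 11-point series. Doxorubicin served as control.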

CN(C)[C@@H]1C(=O)C(C(N)=O)=C(O)[C@@]2(O)C(=O)C3=C(O)c4c(O)cccc4[C@@](C)(O)[C@H]3[C@H](O)[C@@H]12
Potency [1]: inactive
Potency [2]: inactive

CC1=C(O)C(=O)C=C2C1=CC=C1[C@@]2(C)CC[C@@]2(C)[C@@H]3C[C@](C)(C(=O)O)CC[C@]3(C)CC[C@]12C
Potency [2]: 18.5 µM (active) and 7.37 µM (active)

CC(=O)NCCc1c[nH]c2ccccc12
outcome [3]: inactive

CCCN(CCC)[C@@H]1CCc2ccc(O)cc2C1
outcome [3]: inactive

c1ccc2sc(C3(N4CCCCC4)CCCCC3)cc2c1
outcome [3]: inactive

NC(CCP(=O)(O)O)C(=O)O (stereo not given)
outcome [3]: inactive

O=C1CCCN1CC#CCN1CCCC1
outcome [3]: inactive

O=[N+]([O-])c1c(Cl)c(Cl)cc(Cl)c1Cl
activity change, negative = inhibition [4]: 77.7% [at 3.57 µM]

CCCCc1ccc(C(=O)O)nc1
outcome [3]: inactive

C[N+]1(C)C2CCC1CC(OC(=O)C(CO)c1ccccc1)C2 (stereo not given)
outcome [3]: inactive

NC1CC1c1ccccc1 (stereo not given)
outcome [3]: inactive

C[C@@H](N)Cc1cnc[nH]1
outcome [3]: inactive

NCCc1c[nH]c2ccc(O)cc12
outcome [3]: inactive
outcome [5]: inactive
outcome [6]: inactive
outcome [7]: inactive
outcome [8]: inactive
outcome [9]: inactive
outcome [10]: inactive
outcome [11]: inactive
outcome [12]: inactive
outcome [13]: inactive
outcome [14]: inactive
outcome [15]: inactive
outcome [16]: inactive
outcome [17]: inactive
outcome [18]: inactive

Oc1ccc2c3c1O[C@H]1c4[nH]c5c(c4C[C@@]4(O)[C@@H](C2)N(CC2CC2)CC[C@]314)C[C@@]1(O)[C@H]2Cc3ccc(O)c4c3[C@@]1(CCN2CC1CC1)[C@H]5O4
outcome [3]: inactive

CCCN1CCC[C@H](c2cccc(O)c2)C1
outcome [3]: inactive

NC(CP(=O)(O)O)C(=O)O (stereo not given)
outcome [3]: inactive

c1ccc(CCCN2CCN(CCOC(c3ccccc3)c3ccccc3)CC2)cc1
outcome [3]: inactive

NCCc1c[nH]c2ccccc12
outcome [3]: inactive
outcome [5]: inactive
outcome [6]: inactive
outcome [7]: inactive
outcome [8]: inactive
outcome [9]: inactive
outcome [10]: inactive
outcome [11]: inactive
outcome [12]: inactive
outcome [13]: inactive
outcome [14]: inactive
outcome [15]: inactive
outcome [16]: inactive
outcome [17]: inactive
outcome [18]: inactive

CC(=O)N(C)c1cccc(-c2ccnc3c(C(=O)c4cccs4)cnn23)c1
Potency [1]: inactive
Potency [2]: inactive

COC(=O)[C@@H](N)CCCN=C(N)N[N+](=O)[O-]
outcome [3]: inactive

O=C(O)[C@@H]1CCN1
outcome [3]: inactive

NC(=O)CN1CC(O)CC1=O (stereo not given)
outcome [3]: inactive

CC(C)NC(C)Cc1ccc(I)cc1 (stereo not given)
outcome [3]: inactive

C[C@]12CCC3C(CC[C@H]4C[C@H](O)CC[C@]34C)C1CC[C@@H]2C(=O)CO (stereo not given in full)
outcome [3]: inactive

C=CCN1CC[C@]23CCCCC2[C@H]1Cc1ccc(O)cc13 (stereo not given in full)
outcome [3]: inactive
Potency [1]: inactive
Potency [2]: inactive
outcome [4]: inactive

Nc1c(Cl)c(Cl)c(Cl)c(Cl)c1Cl
outcome [4]: inactive

CC(C)Oc1cccnc1N(C)C1CCN(Cc2ccccc2)CC1
Potency [1]: inactive
Potency [2]: inactive
outcome [4]: inactive

C/C=C(/C)C(=O)O[C@H]1C(C)=C2[C@H]([C@@H]1OC(=O)CCCCCCC)[C@@](C)(OC(C)=O)C[C@H](OC(=O)CCC)[C@@]1(O)[C@H]2OC(=O)[C@@]1(C)O
outcome [3]: inactive

CN1C2CCC1CC(OC(=O)c1cc(Cl)cc(Cl)c1)C2 (stereo not given)
outcome [3]: inactive

NC(=NCCC[C@H](N)C(=O)O)N[N+](=O)[O-]
outcome [3]: inactive
